Screening data: PubChem BioAssay, The Scripps Research Institute Molecular Screening Center
Fam108B counter – mouse Fam108B serine hydrolase inhibitors, primary screen, counter-screen for RBBP9 inhibitor project, biochemical, fluorescence polarization | recombinant Fam108B, FP-Rh probe fluorescence polarization | inhibition, % at 9.51 µM | 300,000 compounds, 0.33% hits;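 active = inhibition above the screen mean inhibition plus 3 SD, computed separately per campaign, cut at about 18% in these data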;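 also: inhibitors lower polarization as less probe binds the enzyme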
GSTO1 inh – inhibitors of recombinant GSTO1, primary screen, counter-screen for RBBP9 inhibitor project, biochemical, fluorescence polarization; Glutathione S-transferase omega-1 (Homo sapiens), P78417; activity-based probe fluorescence polarization; inhibition, % at 5.96 µM; 300,000 compounds, 1.1% hits; AID 1974, 2009;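 active = inhibition above the campaign mean inhibition plus 3 SD, cut at about 35% in these data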;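 also: 0% = GSTO1-1 with DMSO and 100% = wells lacking GSTO1-1 enzyme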
PME-1 primary – PME-1 inhibitors via competitive probe labeling, primary screen, biochemical, fluorescence polarization, FP-Rh probe, HTS; Protein phosphatase methylesterase 1 (Homo sapiens), Q9Y570; 320,000 compounds, 0.53% hits; recombinant PME-1; inhibition, % at 5.9 µM; AID 2130, 2009;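 active = inhibition above the campaign mean of all compounds plus 3 SD, cut at about 26% in these data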;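 also: competitive labeling of PME-1 active site by serine hydrolase directed probe; 0% = PME-1 with DMSO and 100% = wells lacking PME-1 enzyme; inhibitors block probe labeling so polarization falls and inhibition rises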
Target sequence (Q9Y570 whole entry, looked up): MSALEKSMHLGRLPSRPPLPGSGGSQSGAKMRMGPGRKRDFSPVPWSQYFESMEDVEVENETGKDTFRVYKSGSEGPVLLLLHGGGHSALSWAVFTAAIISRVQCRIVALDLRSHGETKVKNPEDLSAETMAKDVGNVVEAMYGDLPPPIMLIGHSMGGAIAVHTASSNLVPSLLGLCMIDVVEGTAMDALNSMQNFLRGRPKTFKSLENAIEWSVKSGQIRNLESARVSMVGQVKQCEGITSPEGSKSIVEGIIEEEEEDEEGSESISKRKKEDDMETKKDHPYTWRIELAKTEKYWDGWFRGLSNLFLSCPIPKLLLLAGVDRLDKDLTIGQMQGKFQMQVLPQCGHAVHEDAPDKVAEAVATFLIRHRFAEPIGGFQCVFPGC
LYPLA2 inh – LYPLA2 inhibitors, primary screen, counter-screen for PME1 inhibitor project, biochemical, fluorescence polarization, FP-Rh probe ABPP | recombinant LYPLA2 | AID 2177, 2009 | Acyl-protein thioesterase 2 (Homo sapiens), O95372 | inhibition, % at 5.9 µM | 320,000 compounds, 0.38% hits;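 active = inhibition above the screen-wide mean plus 3 SD, limit set per campaign, cut at about 26% in these data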;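 also: 0% = LYPLA2 with DMSO and 100% = wells lacking LYPLA2 enzyme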
Target sequence (O95372 whole entry, looked up): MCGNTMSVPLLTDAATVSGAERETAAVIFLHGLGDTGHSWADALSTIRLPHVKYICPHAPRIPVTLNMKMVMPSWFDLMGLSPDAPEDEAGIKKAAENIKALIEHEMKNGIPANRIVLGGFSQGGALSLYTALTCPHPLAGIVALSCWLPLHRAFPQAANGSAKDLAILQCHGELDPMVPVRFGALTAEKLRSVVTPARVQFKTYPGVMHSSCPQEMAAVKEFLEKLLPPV
PAD4 inh – human PAD4 inhibitors, primary screen, biochemical, fluorescence polarization, 1536-well format | Protein-arginine deiminase type-4 (Homo sapiens), Q9UM07 | recombinant PAD4, RCA probe fluorescence polarization | inhibition, % at 6.36 µM | 330,000 compounds, 0.41% hits | AID 485272, 2010;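 active = percent inhibition above a cutoff equal to the mean of all tested compounds plus 3 SD, cut at about 15% in these data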;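 also: 0% = PAD4 with RCA probe and DMSO and 100% = probe without PAD4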
LYPLA1 inh – LYPLA1 inhibitors, primary screen, counter-screen for PME1 inhibitor project, biochemical, fluorescence polarization, FP-Rh probe ABPP | Acyl-protein thioesterase 1 (Homo sapiens), O75608 | recombinant LYPLA1 | inhibition, % at 5.9 µM | 320,000 compounds, 0.16% hits | AID 2174, 2009;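 active = inhibition above the mean of all tested compounds plus 3 SD, set per campaign, cut at about 14% in these data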;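 also: inhibitors block serine hydrolase probe labeling of LYPLA1 so polarization falls; 0% = enzyme with DMSO and 100% = wells lacking LYPLA1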
Fam108b confirm – mouse Fam108b serine hydrolase inhibitors, confirmation, counter-screen for RBBP9 inhibitor project, biochemical, fluorescence polarization, triplicate; 930 compounds, 44% hits; inhibition, % at 9.51 µM; shares compounds with Fam108B counter; AID 1978, 2009; recombinant Fam108b, FP-Rh probe fluorescence polarization;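 active = inhibition above a limit from the primary screen, the mean over all compounds plus 3 SD, cut at about 19% in these data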;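 also: 0% = median of active Fam108b wells and 100% = catalytically dead S170A mutant; inhibitors free the probe so polarization falls as inhibition rises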
Fam108b inh – inhibition of mouse Fam108b by HTS hits, late-stage follow-up, biochemical, gel-based ABPP, soluble recombinant form | fluorophosphonate probe | 260 compounds, 44% hits | inhibition, % at 20 µM | AID 588649, 2011 | shares compounds with Fam108B counter; in the data active = inhibition above about 40%
Starred values were filed as active, the others as inactive. The list is not random: actives were taken first. Their share in the collection is about 1.8%.

`O=C(NCC1COc2ccccc2O1)c1cccc(S(=O)(=O)N2CCOCC2)c1` (stereo not drawn) gave PME-1 primary -4, LYPLA2 inh 1, PAD4 inh 5 and LYPLA1 inh 0.
Screening O=c1oc2c(O)c(O)cc3c(=O)oc4c(O)c(O)cc1c4c23 returned Fam108B counter 55*, GSTO1 inh 70*, PME-1 primary -20, LYPLA2 inh -1, PAD4 inh -4, LYPLA1 inh -11, Fam108b confirm 42* and Fam108b inh 0.
`Nc1nc2ccccc2n1N=Cc1ccc(Br)cc1` gave Fam108b inh 0.
Screening COc1ccc(C(=O)NC(=S)N2CCN(C)CC2)cc1Br returned Fam108B counter 47*, GSTO1 inh 4, PME-1 primary -4, LYPLA2 inh -2, PAD4 inh 3, LYPLA1 inh -5 and Fam108b confirm 2.
`Oc1ccc(N=Cc2ccc(O)c(O)c2)cc1` gave Fam108B counter 36*, GSTO1 inh 88*, PME-1 primary 47*, LYPLA2 inh 14, PAD4 inh 1, LYPLA1 inh -3 and Fam108b confirm 1.
Screening CNC(=S)N/N=C/c1cn(CCOc2cccc(OC)c2)c2ccccc12 returned Fam108B counter 7, GSTO1 inh 2, PME-1 primary 9, LYPLA2 inh 16, PAD4 inh 4 and LYPLA1 inh 3.
`O=[N+]([O-])c1ccc(NN=Cc2cccc(O)c2O)cc1` gave Fam108b inh 40*.
CCOC(=O)c1c(C)[nH]c(C(=O)N/N=C\c2ccccc2O)c1C was read as Fam108B counter 19*, GSTO1 inh -11, PME-1 primary 4, LYPLA2 inh -2, PAD4 inh 4, LYPLA1 inh -11 and Fam108b confirm -10.
For O=C(CCCN1C(=O)/C(=C\c2ccco2)SC1=S)Nc1ccc(O)cc1C(=O)O the results were Fam108B counter 20*, GSTO1 inh 23, PME-1 primary -43, LYPLA2 inh -4, PAD4 inh -20, LYPLA1 inh -2 and Fam108b confirm 12.
For Cc1cccc(-c2nc(CS(=O)CC(=O)N3CC(C)CC(C)C3)c(C)o2)c1 (stereo not drawn) the results were Fam108B counter 1, GSTO1 inh 9, PME-1 primary 1, LYPLA2 inh 10, PAD4 inh -4 and LYPLA1 inh 3.
CCOc1ccc(OCCn2nnc3ccccc3c2=O)cc1 was read as Fam108B counter -1, GSTO1 inh -3, PME-1 primary -5, LYPLA2 inh 0, PAD4 inh 0 and LYPLA1 inh 4.
For Cn1c(C(C#N)C2=C(Cl)C(=O)N(c3ccccc3)C2=O)nc2ccccc21 (stereo not drawn) the results were Fam108B counter 25*, GSTO1 inh 3, PME-1 primary 14, LYPLA2 inh 14, PAD4 inh 7, LYPLA1 inh 3 and Fam108b confirm 17.
COc1ccc(OC)c(C2Nc3c(Cl)ccc(C(=O)O)c3C3C=CCC32)c1 (stereo not drawn) was read as Fam108B counter 4, GSTO1 inh 20, PME-1 primary -2, LYPLA2 inh -1, PAD4 inh -3 and LYPLA1 inh -1.
C=CCNC1=C(Cl)C(=O)N(Cc2ccccc2)C1=O was read as Fam108B counter 2, GSTO1 inh 25, PME-1 primary 0, LYPLA2 inh 1, PAD4 inh 1 and LYPLA1 inh 1.
For O=C(Cc1cccc2ccccc12)Nc1nc(-c2cccc([N+](=O)[O-])c2)cs1 the results were Fam108B counter 20*, GSTO1 inh -2, PME-1 primary 14, LYPLA2 inh -19, PAD4 inh -1, LYPLA1 inh -19 and Fam108b confirm 9.
Screening Cc1cc(C(=O)CSc2nnnn2-c2ccc(O)cc2)c(C)n1C returned Fam108B counter 1, GSTO1 inh -1, PME-1 primary -1, LYPLA2 inh -1, PAD4 inh -4 and LYPLA1 inh 1.
Screening O=C(Nc1ccc(S(=O)(=O)Nc2nccs2)cc1)c1ccc(=O)[nH]c1 returned Fam108B counter 18*, GSTO1 inh -150, PME-1 primary -19, LYPLA2 inh 0, PAD4 inh 3, LYPLA1 inh -4 and Fam108b confirm 10.
`CC(C)CSC1=NSC2=NC(=O)/C(=C\c3coc4ccccc4c3=O)C(=N)N12` gave Fam108B counter 37*, GSTO1 inh -57, PME-1 primary 22, LYPLA2 inh 0, PAD4 inh -27, LYPLA1 inh 6, Fam108b confirm 40* and Fam108b inh 15.
For CN(C)CCCNC(=O)C[C@H]1C[C@H](C(=O)N2CCOCC2)[C@@]2(C)c3[nH]c4cc(-c5ccco5)ccc4c3CCN2C1=O the results were PAD4 inh -1.
O=C(NC(=S)Nc1ccccc1)c1ccc(Br)o1 was read as Fam108B counter -4, GSTO1 inh 14, PME-1 primary 0, LYPLA2 inh 0, PAD4 inh -4 and LYPLA1 inh 0.
For NS(=O)(=O)c1cc(C(=O)OCC(=O)N2CCOCC2)ccc1Cl the results were Fam108B counter -2, GSTO1 inh 1, PME-1 primary -1, LYPLA2 inh -4, PAD4 inh -1 and LYPLA1 inh -1.
